Here are results for 67 compounds from the antibiotic and cytotoxicity screens of Wong et al. (2023).

Structures are written as SMILES. In all, about 39,000 compounds went through this assay and about 3,300 (8.5%) were called active. Many of the other results were omitted from the sample, so actives are more common in it than they were.

This experiment deals with HepG2. The experiment in a line: cytotoxicity call (relative viability < 0.9). Particulars: 10 µM.
On to `C[C@@H]1CCCCO[C@H](CN(C)C(=O)CCCN(C)C)[C@@H](C)CN([C@H](C)CO)C(=O)c2cc(NC(=O)Nc3ccc(F)cc3)ccc2O1`, for which the cytotoxicity call was “inactive”.

Take `CON=C(C(=O)NC1C(=O)N2C(C(=O)[O-])=C(COC(N)=O)CSC12)c1ccco1.[Na+]` (configuration not stated): the cytotoxicity call was “inactive”.

In the case of `CC1(C)CCC(c2ccc(Cl)cc2)=C(CN2CCN(c3ccc(C(=O)NS(=O)(=O)c4ccc(N[C@@H](CCN5CCOCC5)CSc5ccccc5)c(S(=O)(=O)C(F)(F)F)c4)cc3)CC2)C1`, the cytotoxicity call is “active”.

`C[C@@H]1CN([C@@H](C)CO)C(=O)c2cc(NC(=O)CCCN(C)C)ccc2O[C@H]1CN(C)S(=O)(=O)c1ccc(F)cc1`: the cytotoxicity call is “inactive”.

For the compound `COc1nn(C)cc1-c1n[nH]c(=S)n1C`, the cytotoxicity call is “inactive”.

With `CC(C)NC(=O)N[C@H]1C=C[C@H](CC(=O)NCCCN(C)C)O[C@@H]1CO`, the cytotoxicity call is “inactive”.

On to `C[C@@H]1CN([C@@H](C)CO)C(=O)c2cc(NC(=O)c3ccncc3)ccc2O[C@@H](C)CCCCO[C@H]1CN(C)S(C)(=O)=O`, for which the cytotoxicity call is “inactive”.

Take `C[C@H]1CCCCO[C@@H](CN(C)Cc2ccccc2)[C@@H](C)CN([C@@H](C)CO)C(=O)c2cc(NC(=O)Nc3cccc4ccccc34)ccc2O1`: the cytotoxicity call was “active”.

As for `COc1ccc(NC(=O)N(C)C[C@@H]2Oc3ccc(NC(=O)C4CC4)cc3CC(=O)N([C@@H](C)CO)C[C@H]2C)cc1`, the cytotoxicity call is “inactive”.

For `C[C@H]1CN([C@@H](C)CO)C(=O)Cc2cc(NC(=O)CCC(F)(F)F)ccc2O[C@H]1CN(C)Cc1ccc(C(=O)Nc2ccccc2N)cc1`, the cytotoxicity call is “active”.

Consider `C[C@H]1CN([C@@H](C)CO)C(=O)c2cc(NC(=O)CCCN(C)C)ccc2O[C@@H]1CN(C)S(=O)(=O)c1ccc(Cl)cc1`, for which the cytotoxicity call is “inactive”.

For `Cc1noc(C)c1NC(=O)Nc1ccc2c(c1)C(=O)N([C@@H](C)CO)C[C@H](C)[C@@H](CN(C)Cc1ccc(Cl)c(Cl)c1)O2`, the cytotoxicity call was “inactive”.

`COc1ccc(S(=O)(=O)Nc2ccc3c(c2)C(=O)N([C@H](C)CO)C[C@@H](C)[C@@H](CN(C)CC2CCCCC2)OCCCC[C@@H](C)O3)cc1`: the cytotoxicity call is “active”.

Turning to `C[C@H](CO)N1C[C@H](C)[C@H](CN(C)C(=O)Nc2ccc(C(F)(F)F)cc2)Oc2ncc(C3=CCCC3)cc2C1=O`, the cytotoxicity call was “inactive”.

As for `Cn1cc(CN2CCC3(CC2)CNC(=O)CO3)cn1`, the cytotoxicity call was “inactive”.

As for `C[C@H](CO)N1C[C@H](C)[C@H](CN(C)Cc2ccc3c(c2)OCO3)Oc2ccc(NS(C)(=O)=O)cc2C1=O`, the cytotoxicity call is “inactive”.

Take `Cc1ccc(S(=O)(=O)N2C[C@H](O)COC[C@@H]3O[C@H](CC(=O)N4CCc5ccccc5C4)CC[C@H]32)cc1`: the cytotoxicity call is “inactive”.

Regarding `C[C@@H]1CN([C@H](C)CO)C(=O)c2cc(-c3cccnc3)cnc2O[C@@H]1CN(C)C(=O)Nc1ccc2c(c1)OCO2`, the cytotoxicity call was “inactive”.

In the case of `Cc1ccc(S(=O)(=O)Nc2ccc3c(c2)C(=O)N([C@H](C)CO)C[C@@H](C)[C@H](CN(C)Cc2ccccc2)OCCCC[C@H](C)O3)cc1`, the cytotoxicity call was “active”.

As for `CC(C)NC(=O)N(C)C[C@H]1OCCCC[C@@H](C)Oc2ccc(NC(=O)Nc3ccc(F)cc3)cc2C(=O)N([C@@H](C)CO)C[C@H]1C`, the cytotoxicity call is “inactive”.

As for `C[C@H]1CN([C@@H](C)CO)C(=O)Cc2cc(NC(=O)Nc3ccc(C(F)(F)F)cc3)ccc2O[C@@H]1CN(C)Cc1ccc(C(F)(F)F)cc1`, the cytotoxicity call is “inactive”.

With `NCCCn1c2c(c3ccccc31)CCCC2`, the cytotoxicity call is “active”.

As to `Cc1ccc(S(=O)(=O)N(C)C[C@H]2Oc3ccc(NC(=O)c4ccncc4)cc3C(=O)N([C@H](C)CO)C[C@@H]2C)cc1`, the cytotoxicity call is “inactive”.

In the case of `OCc1ncc[nH]1`, the cytotoxicity call is “inactive”.

With `COc1ccc(S(=O)(=O)N(C)C[C@@H]2OCCCC[C@H](C)Oc3ccc(NC(=O)NC4CCCCC4)cc3C(=O)N([C@@H](C)CO)C[C@@H]2C)cc1`, the cytotoxicity call is “inactive”.

For the compound `C[C@H]1CN([C@@H](C)CO)C(=O)Cc2cc(NC(=O)Nc3ccc4c(c3)OCO4)ccc2O[C@H]1CN(C)Cc1ccc(Oc2ccccc2)cc1`, the cytotoxicity call was “inactive”.

With `CC(=O)N1CCN(CCOc2ccc(C3CCN(C4=Nn5c(nnc5C(F)(F)F)CC4)CC3)cc2)CC1`, the cytotoxicity call was “active”.

`C[C@H](CO)N1C[C@H](C)[C@H](CN(C)C(=O)Nc2ccc(F)cc2)Oc2ccc(NS(=O)(=O)c3cn(C)cn3)cc2C1=O`: the cytotoxicity call is “inactive”.

As to `C[C@@H]1CN([C@@H](C)CO)C(=O)c2cc(NC(=O)CCC(F)(F)F)ccc2O[C@@H](C)CCCCO[C@H]1CN(C)S(=O)(=O)c1ccc(Cl)cc1`, the cytotoxicity call was “inactive”.

As to `Nc1cccc(-n2cc(CCC(=O)NO)nn2)c1`, the cytotoxicity call is “inactive”.

Consider `COc1ccc(S(=O)(=O)Nc2ccc3c(c2)C(=O)N([C@@H](C)CO)C[C@@H](C)[C@H](CN(C)C(=O)C2CCCCC2)OCCCC[C@H](C)O3)cc1`, for which the cytotoxicity call is “inactive”.

`COC(=O)CCCCCCC(=O)N/N=C/[C@H](O)[C@H](O)[C@@H](O)[C@H](C)O`: the cytotoxicity call is “inactive”.

For the compound `C[C@@H]1CN([C@@H](C)CO)C(=O)CCCn2nncc2CO[C@@H]1CN(C)Cc1cccc2c1OCCCO2`, the cytotoxicity call was “inactive”.

As for `C[C@H]1CCCCO[C@@H](CN(C)S(=O)(=O)c2ccc(Cl)cc2)[C@@H](C)CN([C@@H](C)CO)C(=O)c2cc(NC(=O)NC3CCCCC3)ccc2O1`, the cytotoxicity call was “active”.

Regarding `COc1ccc(S(=O)(=O)Nc2ccc3c(c2)C(=O)N([C@H](C)CO)C[C@H](C)[C@@H](CN(C)Cc2ccc(Cl)c(Cl)c2)OCCCC[C@H](C)O3)cc1`, the cytotoxicity call was “active”.

On to `C[C@@H]1CN([C@H](C)CO)C(=O)c2cc(NC(=O)Nc3ccc(C(F)(F)F)cc3)ccc2O[C@H]1CN(C)S(C)(=O)=O`, for which the cytotoxicity call was “inactive”.

In the case of `COc1ccc(NC(=O)N(C)C[C@H]2OCCCC[C@H](C)Oc3ccc(NC(=O)Nc4ccc5c(c4)OCO5)cc3C(=O)N([C@H](C)CO)C[C@@H]2C)cc1`, the cytotoxicity call was “inactive”.

Take `O=C1CN(S(=O)(=O)Cc2ccccc2)C[C@@H]2[C@@H](c3ccc(C#Cc4ccc(F)cc4)cc3)[C@H](CO)N12`: the cytotoxicity call is “active”.

On to `CC1CCC2(C)C(C=O)=CCCC2C1(C)CC1OC(O)C(=O)C12CO2` (configuration not stated), for which the cytotoxicity call was “active”.

Turning to `C[C@@H]1CCCCO[C@@H](CN(C)Cc2ccc(C(=O)O)cc2)[C@H](C)CN([C@@H](C)CO)C(=O)c2cc(NC(=O)c3ccccc3)ccc2O1`, the cytotoxicity call is “inactive”.

In the case of `Cc1noc(C)c1S(=O)(=O)Nc1ccc2c(c1)C(=O)N([C@@H](C)CO)C[C@@H](C)[C@H](CN(C)Cc1ccccc1)OCCCC[C@H](C)O2`, the cytotoxicity call was “inactive”.

Take `C[C@@H]1CN([C@@H](C)CO)S(=O)(=O)c2ccc(C#Cc3ccc(F)cc3)cc2O[C@@H]1CN(C)C(=O)CN(C)C`: the cytotoxicity call is “inactive”.

`C[C@H]1CCCCO[C@@H](CN(C)CC2CC2)[C@@H](C)CN([C@@H](C)CO)C(=O)c2cc(NC(=O)Nc3ccc(F)cc3)ccc2O1`: the cytotoxicity call is “inactive”.

Take `Cc1noc(C)c1NC(=O)Nc1ccc2c(c1)CC(=O)N([C@H](C)CO)C[C@H](C)[C@@H](CN(C)Cc1ccc(Oc3ccccc3)cc1)O2`: the cytotoxicity call is “inactive”.

Consider `CN(C)CCCCCCNC(=O)[C@@H]1C[C@@H]2C(=O)N[C@@H](CCCC[N+](C)(C)C)C(=O)N2[C@@H]1c1cccc(OCCO)c1`, for which the cytotoxicity call is “inactive”.

Consider `Cc1ccc(S(=O)(=O)N[C@@H]2C=C[C@H](CC(=O)NCCN3CCCCC3)O[C@H]2CO)cc1`, for which the cytotoxicity call is “inactive”.

In the case of `O=C(C[C@H]1C[C@@H]2c3cc(NC(=O)NC4CCCC4)ccc3O[C@@H]2[C@@H](CO)O1)NCc1ccc(Oc2ccccc2)cc1`, the cytotoxicity call was “inactive”.

As for `CS(=O)(=O)c1ncc(Cl)c(C(=O)NCCc2ccc(S(N)(=O)=O)cc2)n1`, the cytotoxicity call was “inactive”.

As for `S=C1NCN(C2CCCC2)CN1`, the cytotoxicity call is “inactive”.

With `CCO[C@H]1[C@H]2CC[C@@H]1N(C(=O)N(C)C)CCO2`, the cytotoxicity call was “inactive”.

As for `C[C@@H]1CN([C@@H](C)CO)C(=O)Cc2cc(NC(=O)CCN3CCOCC3)ccc2O[C@@H]1CN(C)C(=O)NC1CCCCC1`, the cytotoxicity call is “inactive”.

On to `C[C@H](O)[C@H](O)[C@@H](O)[C@@H](O)/C=N/NC(=O)c1ccccn1`, for which the cytotoxicity call is “inactive”.

In the case of `C[C@H]1CN([C@@H](C)CO)C(=O)CCCn2cc(nn2)CO[C@@H]1CN(C)C(=O)Nc1ccc(C(F)(F)F)cc1`, the cytotoxicity call was “inactive”.

With `COc1ccc2c3c([nH]c2c1)[C@@H](CO)N(Cc1ccc(cc1)Cl)C[C@]13CN(CCc2ccccc2)C1`, the cytotoxicity call was “active”.

As for `C[C@H](CO)N1C[C@H](C)[C@H](CN(C)S(=O)(=O)c2ccc(C#N)cc2)Oc2ncc(-c3ccc(F)cc3)cc2C1=O`, the cytotoxicity call is “inactive”.

For `C[C@H]1CN([C@@H](C)CO)C(=O)c2c(c3ccccc3n2C)-c2ccccc2CO[C@H]1CN(C)C(=O)c1cc(Cl)cc(Cl)c1`, the cytotoxicity call was “inactive”.

As for `C[C@@H]1CN([C@@H](C)CO)C(=O)c2cc(NC(=O)Cc3ccccc3)ccc2O[C@@H](C)CCCCO[C@H]1CN(C)S(=O)(=O)c1cccs1`, the cytotoxicity call is “inactive”.

As for `Cc1ccc(S(=O)(=O)N(C)C[C@H]2Oc3ccc(NS(C)(=O)=O)cc3C(=O)N([C@@H](C)CO)C[C@H]2C)cc1`, the cytotoxicity call was “inactive”.

Regarding `COc1ccc(CN(C)C[C@H]2OCCCC[C@@H](C)Oc3ccc(NS(=O)(=O)c4ccc(OC)cc4)cc3C(=O)N([C@H](C)CO)C[C@@H]2C)cc1`, the cytotoxicity call is “inactive”.

In the case of `COCC#Cc1cnc2c(c1)C(=O)N([C@@H](C)CO)C[C@H](C)[C@H](CN(C)S(=O)(=O)c1cn(C)cn1)O2`, the cytotoxicity call is “inactive”.

`CN(C)C(=O)C[C@@H]1CC[C@@H]2[C@@H](COc3ccc(NS(=O)(=O)c4cccc(F)c4)cc3C(=O)N2C)O1`: the cytotoxicity call was “inactive”.

For the compound `COc1ccc(NC(=O)N(C)C[C@H]2OCCCC[C@H](C)Oc3ccc(NC(=O)NC4CCCCC4)cc3C(=O)N([C@H](C)CO)C[C@@H]2C)cc1`, the cytotoxicity call is “inactive”.

As for `C[C@@H]1CCCCO[C@H](CN(C)Cc2ccccc2)[C@@H](C)CN([C@H](C)CO)C(=O)c2cc(NC(=O)Cc3ccccc3)ccc2O1`, the cytotoxicity call is “inactive”.

Regarding `Cc1ccc(S(=O)(=O)N(C)C[C@H]2Oc3ncc(C#CCC(C)C)cc3C(=O)N([C@@H](C)CO)C[C@H]2C)cc1`, the cytotoxicity call was “active”.

As to `C[C@@H]1CN([C@H](C)CO)C(=O)c2cc(NS(=O)(=O)c3cn(C)cn3)ccc2O[C@@H]1CN(C)S(=O)(=O)c1cccs1`, the cytotoxicity call was “inactive”.

With `CC(C)NC(=O)Nc1ccc2c(c1)C(=O)N([C@H](C)CO)C[C@@H](C)[C@H](CN(C)S(=O)(=O)c1cn(C)cn1)OCCCC[C@H](C)O2`, the cytotoxicity call was “inactive”.

As to `COCCOC(=O)N1C(=O)[C@@]2(c3cc(C#Cc4ccc(OC)cc4)ccc31)[C@H](c1ccc(O)cc1)N1[C@H](c3ccccc3)[C@H](c3ccccc3)OC(=O)[C@H]1[C@@H]2C(=O)N1CCCCCCC1`, the cytotoxicity call is “active”.
